Measured values from PubChem BioAssay AID1159580 (chemical genetic matrix, 2015).
“And” between values parts separate entries of the source, which are not always exact repeats. Identical values can stand only once. Screen size: about 5,500 compounds; about 2,000 (36%) were called active. Inconclusive results (about 18%) are left out. Rule as the data show it: active = normalized growth mostly below about 0.91 (no sharp cut-off); inconclusive = no clear call, values can overlap the other calls; inactive = mostly above about 0.92. The list shows a part of the results.

Test: chemical genetic growth profiling, strain panel (AID 1159580);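 also: tested at 20 µM; growth read once vehicle control cultures reached saturation at 30 °C; 1 = growth at the plate median or of vehicle wells; lower values mean less growth of the strain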
Conditions: S. cerevisiae deletion strains, growth OD

Measured: normalized growth

OCC(O)C(O)C(O)CO (stereo unspecified)
inactive: locus YAL021C, strain ccr4, active compounds read low 1.01 | locus YAL026C, strain drs2, active compounds read low 1.02 and 1.01 | locus YAL030W, strain snc1, active compounds read low 1.03 and 0.992 | locus YBL061C, strain skt5, active compounds read low 1.02 and 0.994 | locus YBR009C, strain hhf1, active compounds read low 1.02 and 0.989 | locus YBR021W, strain FUR4, active compounds read low 1.07 | locus YBR023C, strain chs3, active compounds read low 1.03 and 0.999 | locus YBR171W, strain sec66, active compounds read low 1.06 and 0.99 | locus YBR229C, strain ROT2, active compounds read low 0.964 | locus YBR231C, strain swc5, active compounds read low 1.03 and 0.994 | locus YBR279W, strain paf1, active compounds read low 1.01 and 0.998 | locus YCL011C, strain gbp2, active compounds read low 1.03 and 1.01 | locus YCL016C, strain dcc1, active compounds read low 1.03 and 0.99 | locus YCL029C, strain bik1, active compounds read low 0.985 | locus YCL061C, strain MRC1, active compounds read low 1.03 | locus YCL069W, strain vba3, active compounds read low 1.03 and 0.994 | locus YCR088W, strain abp1, active compounds read low 1.02 and 0.991 | locus YDL005C, strain med2, active compounds read low 1.03 and 0.984 | locus YDL035C, strain GPR1, active compounds read low 1.04 | locus YDL040C, strain nat1, active compounds read low 1.02 and 1 | locus YDL074C, strain BRE1, active compounds read low 1.12 | locus YDL101C, strain DUN1, active compounds read low 0.996 | locus YDL134C, strain PPH21, active compounds read low 1.01 | locus YDL185W, strain tfp1, active compounds read low 0.982 | locus YDL192W, strain arf1, active compounds read low 1.02 | locus YDR001C, strain nth1, active compounds read low 1.02 | locus YDR069C, strain doa4, active compounds read low 1.02 and 0.976 | locus YDR101C, strain arx1, active compounds read low 1.05 | locus YDR137W, strain rgp1, active compounds read low 1.09 and 0.983 | locus YDR159W, strain sac3, active compounds read low 1.03 and 1 | locus YDR162C, strain NBP2, active compounds read low 0.971 | locus YDR195W, strain ref2 1.04 and 0.983 | locus YDR297W, strain sur2, active compounds read low 1.02 and 1.01 | locus YDR318W, strain mcm21, active compounds read low 0.992 | locus YDR334W, strain swr1, active compounds read low 1.02 and 1 | locus YDR335W, strain msn5, active compounds read low 1.02 and 0.999 | locus YDR388W, active compounds read low 0.995 | locus YDR392W, strain spt3, active compounds read low 1.02 and 0.998 | locus YDR502C, strain sam2, active compounds read low 0.995 | locus YEL003W, strain gim4, active compounds read low 1.03 and 1 | locus YEL037C, strain rad23, active compounds read low 1.01 and 1 | locus YEL061C, strain CIN8 (second series), active compounds read low 1.03 and 0.998 | locus YEL061C, strain CIN8, active compounds read low 1.01 | locus YER015W, strain faa2, active compounds read low 1.02 and 1 | locus YER016W, strain bim1, active compounds read low 1.03 and 0.982 | locus YER110C, active compounds read low 0.983 | locus YER111C, strain swi4, active compounds read low 1.05 and 0.999 | locus YER155C, strain BEM2 (second series), active compounds read low 1.05 and 0.987 | locus YER155C, strain BEM2, active compounds read low 1 | locus YER167W, strain BCK2, active compounds read low 1.01 | locus YFR010W, strain ubp6, active compounds read low 1.02 and 1 | locus YGL078C, strain dbp3, active compounds read low 1.01 | locus YGL086W, strain mad1, active compounds read low 1.05 | locus YGL167C, strain pmr1, active compounds read low 1.04 and 1 | locus YGL173C, strain kem1, active compounds read low 1.03 and 0.996 | locus YGL227W, strain vid30, active compounds read low 1.02 and 0.98 | locus YGL240W, strain doc1, active compounds read low 1.03 and 1.01 | locus YGL248W, strain PDE1, active compounds read low 0.999 | locus YGL253W, strain hxk2, active compounds read low 1.02 and 1.01 | locus YGR135W, strain pre9, active compounds read low 0.984 | locus YGR229C, strain SMI1, active compounds read low 1.04 | locus YGR252W, strain gcn5, active compounds read low 1.06 | locus YHR013C, strain ard1, active compounds read low 1.04 and 0.994 | locus YHR027C, strain rpn1, active compounds read low 1.03 and 0.991 | locus YHR030C, strain SLT2, active compounds read low 1.03 and 1.02 | locus YHR079C, strain IRE1 (second series), active compounds read low 0.994 | locus YHR079C, strain IRE1, active compounds read low 1.02 and 1.05 | locus YHR094C, strain hxt1, active compounds read low 0.982 | locus YHR129C, strain ARP1, active compounds read low 1.02 | locus YHR142W, strain chs7, active compounds read low 1.04 and 1.02 | locus YHR200W, strain rpn10, active compounds read low 1 | locus YIL066C, strain RNR3, active compounds read low 1.02 | locus YIL073C, strain SPO22, active compounds read low 1.07 | locus YIL125W, strain kgd1, active compounds read low 0.997 | locus YIR030C, strain dcg1, active compounds read low 1 | locus YJL092W, strain hpr5, active compounds read low 1.03 and 1 | locus YJL095W, strain BCK1 (second series), active compounds read low 1.01 and 0.999 | locus YJL095W, strain BCK1, active compounds read low 1.04 and 1.03 | locus YJL115W, strain asf1, active compounds read low 1.04 and 0.983 | locus YJL129C, strain trk1, active compounds read low 1.05 and 0.992 | locus YJL134W, strain LCB3, active compounds read low 0.993 | locus YJL154C, strain vps35, active compounds read low 1.02 and 0.991 | locus YJL164C, strain tpk1, active compounds read low 1.03 and 0.996 | locus YJL166W, strain qcr8, active compounds read low 1.03 and 1.01 | locus YJL168C, strain set2, active compounds read low 0.998 | locus YJL187C, strain SWE1 (second series), active compounds read low 0.995 | locus YJL187C, strain SWE1, active compounds read low 1.04 and 0.996 | locus YJR043C, strain POL32, active compounds read low 1.05 | locus YJR066W, strain TOR1, active compounds read low 0.962 and 0.981 | locus YKL009W, strain mrt4, active compounds read low 1.06 | locus YKL068W, active compounds read low 0.987 | locus YKL085W, strain MDH1 (second series), active compounds read low 1.01 | locus YKL085W, strain MDH1, active compounds read low 1.01 | locus YKL160W, strain elf1, active compounds read low 1.02 and 0.994 | locus YKL190W, strain CNB1, active compounds read low 0.996 | locus YKR001C, strain vps1, active compounds read low 1.02 | locus YKR026C, strain gcn3, active compounds read low 1.03 and 0.989 | locus YKR091W, strain srl3, active compounds read low 1.02 and 0.991 | locus YLL001W, strain dnm1, active compounds read low 1.03 and 1 | locus YLL026W, active compounds read low 1.03 and 0.991 | locus YLL041C, strain sdh2, active compounds read low 1.02 and 0.993 | locus YLR027C, strain aat2, active compounds read low 1.03 and 0.975 | locus YLR039C, strain RIC1, active compounds read low 1.07 | locus YLR058C, strain SHM2, active compounds read low 1 | locus YLR102C, strain apc9, active compounds read low 0.992 | locus YLR113W, strain HOG1, active compounds read low 1.02 and 1.06 | locus YLR221C, strain rsa3, active compounds read low 1.03 and 0.996 | locus YLR258W, strain gsy2, active compounds read low 1.01 and 1 | locus YLR262C, strain YPT6 (second series), active compounds read low 1.05 and 1.02 | locus YLR262C, strain YPT6, active compounds read low 1.02 | locus YLR268W, strain sec22, active compounds read low 1.03 | locus YLR320W, strain mms22, active compounds read low 1.03 and 1.01 | locus YLR330W, strain CHS5, active compounds read low 1.01 | locus YLR342W, strain FKS1 (second series), active compounds read low 1.16 | locus YLR342W, strain FKS1, active compounds read low 1.03 and 0.995 | locus YLR357W, strain rsc2, active compounds read low 1.06 and 0.993 | locus YLR370C, strain arc18, active compounds read low 1.02 and 0.986 | locus YLR371W, strain rom2, active compounds read low 1 | locus YLR384C, strain iki3, active compounds read low 1.03 and 0.966 | locus YLR418C, strain cdc73, active compounds read low 1.05 | locus YML016C, strain PPZ1, active compounds read low 1 | locus YML032C, strain rad52, active compounds read low 0.996 | locus YML120C, strain ndi1, active compounds read low 1.03 and 1 | locus YML124C, strain tub3, active compounds read low 0.99 | locus YMR058W, strain fet3, active compounds read low 1.02 and 1 | locus YMR078C, strain ctf18, active compounds read low 0.998 | locus YMR125W, strain sto1, active compounds read low 1.02 and 1 | locus YMR129W, active compounds read low 1.03 and 0.992 | locus YMR205C, strain PFK2, active compounds read low 1.05 and 0.988 | locus YMR223W, strain ubp8, active compounds read low 1 | locus YMR231W, strain pep5, active compounds read low 1.01 | locus YMR263W, strain SAP30, active compounds read low 1.01 | locus YMR307W, strain GAS1, active compounds read low 1.2 | locus YNL067W, strain RPL9B, active compounds read low 0.991 | locus YNL071W, strain lat1, active compounds read low 1.02 and 1.01 | locus YNL128W, strain TEP1, active compounds read low 1.02 | locus YNL183C, strain NPR1, active compounds read low 0.969 and 0.984 | locus YNL209W, strain ssb2, active compounds read low 1.01 and 0.988 | locus YNL233W, strain BNI4, active compounds read low 1.02 | locus YNL248C, strain rpa49, active compounds read low 1.03 and 1.02 | locus YNL250W, strain rad50, active compounds read low 1 | locus YNL271C, strain bni1, active compounds read low 1.01 | locus YNL298W, strain CLA4, active compounds read low 1.02 | locus YNL307C, strain MCK1, active compounds read low 0.997 | locus YNL322C, strain KRE1 (second series), active compounds read low 1.03 and 0.99 | locus YNL322C, strain KRE1, active compounds read low 1.01 | locus YNR049C, strain mso1, active compounds read low 1.02 and 0.994 | locus YNR052C, strain pop2, active compounds read low 1.01 | locus YOL012C, strain htz1 0.9 | locus YOL147C, strain pex11, active compounds read low 0.994 | locus YOR001W, strain rrp6, active compounds read low 1.01 and 0.998 | locus YOR061W, strain CKA2, active compounds read low 0.989 | locus YOR069W, strain VPS5, active compounds read low 1.01 | locus YOR070C, strain gyp1, active compounds read low 1.01 and 0.994 | locus YOR080W, strain dia2, active compounds read low 1.03 and 0.985 | locus YOR083W, strain WHI5, active compounds read low 1.01 and 0.997 | locus YOR106W, strain vam3, active compounds read low 1.05 and 0.998 | locus YOR136W, strain idh2, active compounds read low 0.992 | locus YOR144C, strain elg1, active compounds read low 0.989 | locus YOR184W, strain ser1, active compounds read low 1 | locus YOR231W, strain MKK1, active compounds read low 1.03 and 1.05 | locus YOR265W, strain rbl2, active compounds read low 1.03 and 0.995 | locus YOR270C, strain vph1, active compounds read low 1.09 and 1.04 | locus YOR290C, strain snf2, active compounds read low 1.04 and 0.997 | locus YOR316C, strain cot1, active compounds read low 0.989 | locus YPL051W, strain arl3, active compounds read low 1.02 and 0.975 | locus YPL078C, strain atp4, active compounds read low 1.02 and 0.992 | locus YPL106C, strain sse1, active compounds read low 1.03 and 0.946 | locus YPL240C, strain hsp82, active compounds read low 1.02 and 0.997 | locus YPL241C, strain CIN2, active compounds read low 0.997 | locus YPL256C, strain CLN2, active compounds read low 0.996 and 1.06 | locus YPR119W, strain clb2, active compounds read low 1 | locus YPR141C, strain kar3, active compounds read low 0.992 | locus YPR163C, strain tif3, active compounds read low 0.995 | locus YPR167C, strain met16, active compounds read low 1 | strain wtn01, active compounds read low 1.04
